A number with no mark means an inactive call. Inconclusive results are not listed. The source made the active and inactive calls. Unless noted, calls come from the whole dose curve; as a rule, active = well fitted curve in the direction sought with a large enough effect; inconclusive = small, poorly fitted or top-dose-only effect, or another doubt; inactive = no such curve, though single readings can be large; an effect the other way counts as inactive or inconclusive.
Legend:
[1] = target: Lysosomal acid glucosylceramidase (Homo sapiens) (UniProt P04062); assay: Glucocerebrosidase-p2 (AID 348; in the data active = potency below about 10 µM; note: potency is the fitted concentration of half-maximal effect); settings: purified GBA, blue fluorogenic substrate, 40 min
Chain of Lysosomal acid glucosylceramidase (Homo sapiens) (P04062 whole entry, looked up): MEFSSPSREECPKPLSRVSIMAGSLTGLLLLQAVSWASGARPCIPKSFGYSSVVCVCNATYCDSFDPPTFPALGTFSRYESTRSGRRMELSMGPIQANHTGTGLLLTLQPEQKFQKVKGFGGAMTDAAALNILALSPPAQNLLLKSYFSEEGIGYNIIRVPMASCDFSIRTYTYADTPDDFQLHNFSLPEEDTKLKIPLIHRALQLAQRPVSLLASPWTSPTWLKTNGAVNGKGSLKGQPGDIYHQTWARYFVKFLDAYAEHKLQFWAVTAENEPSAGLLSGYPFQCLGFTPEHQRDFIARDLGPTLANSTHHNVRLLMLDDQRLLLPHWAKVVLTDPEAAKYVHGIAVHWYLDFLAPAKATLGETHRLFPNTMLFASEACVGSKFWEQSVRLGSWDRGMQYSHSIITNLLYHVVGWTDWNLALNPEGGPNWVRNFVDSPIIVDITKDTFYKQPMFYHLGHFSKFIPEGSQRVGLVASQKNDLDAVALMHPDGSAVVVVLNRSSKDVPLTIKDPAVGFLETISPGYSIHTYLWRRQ
Method in brief: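 Compounds titrated from 0.6 nM upwards against 0.2 nM enzyme in pH 5.9 citric acid/KH2PO4, taurocholate, tween-20; blue fluorogenic substrate 80 uM, 40 min room temperature, stopped and read Ex 365/Em 440 for AC50.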

[2] = AP1 Signaling Pathway (AID 357; active = well fitted curve in either direction with a large enough effect, not every such curve was filed as active;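 note: ME-180 reporter cells stimulated with EGF at its EC50 level; % is set by controls: 0 for no effect and ±100 for the full control effect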); settings: ME-180 AP-1-bla reporter, EGF-induced, beta-lactamase ratio, 5 h; at 7.69 µM (top of the series) unless noted
Method in brief: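 Cells are seeded overnight, exposed to compound titrations and an EC50 level of EGF for 5 hours at 37 °C, then loaded with CCF4 dye for 2.5 hours. Beta-lactamase activity under the AP-1 element is read as a blue/green ratio.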

[3] = NFAT Signaling Pathway (AID 444; active = well fitted curve in either direction with a large enough effect, not every such curve was filed as active;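 note: carbachol stimulus at about its EC50 of 1 µM final; % is set by controls: 0 for no effect and ±100 for the full control effect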); settings: Jurkat NFAT-bla M1, carbachol, beta-lactamase ratio, 5 h; at 7.69 µM (top of the series) unless noted
Method in brief: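 Read-out: CCF4 FRET ratio (460 nm/530 nm) after 1 h RT dye loading, used for %activity and AC50 from titration series. Cells: Jurkat NFAT-β-lactamase/M1 line, treated with compound plus 1 uM carbachol for 5 h, 37 °C.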

[4] = Stat Signaling Pathway (AID 446; active = well fitted curve in either direction with a large enough effect, not every such curve was filed as active;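 note: ME-180 cervical cancer cells given 40 pM IL-6 alongside compound; SIE-controlled beta-lactamase reporter measured as 460/530 nm FRET emission ratio; % is set by controls: 0 for no effect and ±100 for the full control effect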); settings: ME-180 SIE beta-lactamase reporter, IL-6 stimulated, 5 h; at 7.69 µM (top of the series) unless noted
Method in brief: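 ME-180 SIE-bla cells; overnight plating; cpd + IL-6 40 pM, 5 h, 37 C; LiveBLAzer 2.5 h RT; 460/530 nm emission ratio. Normalized to 300 pM IL-6 and 125 nM JAK inhibitor controls.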

[5] = target: Glucocorticoid receptor (Homo sapiens) (UniProt P04150); assay: GR-GFP Redistribution (AID 450;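 active = compounds whose dose series gives a full or clear partial fitted curve of increased nuclear translocation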; note: potency is the fitted concentration of half-maximal effect); settings: U2OS GR-GFP nuclear translocation, laser cytometry, 2 h
Chain of Glucocorticoid receptor (Homo sapiens) (P04150 whole entry, looked up, the tested form may be a part): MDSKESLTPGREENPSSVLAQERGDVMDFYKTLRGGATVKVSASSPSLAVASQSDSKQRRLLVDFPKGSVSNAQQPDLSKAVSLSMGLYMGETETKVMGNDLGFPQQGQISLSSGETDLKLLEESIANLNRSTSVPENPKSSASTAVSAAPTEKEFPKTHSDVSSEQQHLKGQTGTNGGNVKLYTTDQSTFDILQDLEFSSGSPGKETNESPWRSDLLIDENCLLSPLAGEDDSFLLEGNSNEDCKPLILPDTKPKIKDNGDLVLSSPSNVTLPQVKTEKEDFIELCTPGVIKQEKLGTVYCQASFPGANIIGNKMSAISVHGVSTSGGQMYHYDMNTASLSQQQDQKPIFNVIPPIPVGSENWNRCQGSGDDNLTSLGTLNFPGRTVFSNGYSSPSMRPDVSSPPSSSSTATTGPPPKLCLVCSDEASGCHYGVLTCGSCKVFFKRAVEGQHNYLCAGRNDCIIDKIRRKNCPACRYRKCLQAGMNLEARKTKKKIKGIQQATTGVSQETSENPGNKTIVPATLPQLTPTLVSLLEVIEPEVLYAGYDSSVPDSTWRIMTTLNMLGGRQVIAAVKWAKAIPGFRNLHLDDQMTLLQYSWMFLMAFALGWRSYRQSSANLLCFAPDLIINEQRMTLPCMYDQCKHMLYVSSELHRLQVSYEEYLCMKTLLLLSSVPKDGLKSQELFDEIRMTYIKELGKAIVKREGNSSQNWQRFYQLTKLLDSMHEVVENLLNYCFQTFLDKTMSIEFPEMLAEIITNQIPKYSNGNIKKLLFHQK

[6] = target: Glucocorticoid receptor (Homo sapiens) (UniProt P04150); assay: GR-EFC Redistribution (AID 451; calls by dose curve; note: potency is the fitted concentration of half-maximal effect); settings: CHO-K1 GR-EFC translocation, beta-gal luminescence, 2 h
Method in brief: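 Translocation of GR-ED fusion to nuclear EA restores b-gal, read by luminescence after 1 h room-temperature detection. Engineered CHO-K1 biosensor cells, 1,000/well, exposed 2 h at 37 C to titrations up to 46 uM final.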

[7] = target: Mitogen-activated protein kinase 10 (Mus musculus) (UniProt Q61831); assay: JNK3 AlphaScreen Assay (AID 530; active = well fitted curve in either direction with a large enough effect, not every such curve was filed as active;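 note: kinase came from lysate of stimulated human HepG2 cells; signal reports phosphorylation of biotinylated GST-cJun 1-79 at Ser73 with 10 µM ATP; % is set by controls: 0 for no effect and ±100 for the full control effect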); settings: JNK3 lysate, c-Jun phosphorylation; series mostly up to 57.1 µM
Method in brief: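 Room-temperature AlphaScreen kinase assay; pre-activated HepG2 lysate as JNK3 source, biotin-GST-cJun(1-79) substrate, 10 uM ATP, compound 15 min preincubation.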

[8] = target: 3',5'-cyclic-AMP phosphodiesterase 4B (Homo sapiens) (UniProt Q07343); assay: qHTS Assay for Inhibitors of PDE-IV (AID 607; active = well fitted activation curve with a large enough effect in the main read-out, with a control signal flat, not every such curve was filed as active; note: % of control where 0% means no effect); settings: HEK293 ACTOne CNG channel cells, membrane potential fluorescence; series mostly up to 22.9 µM
Chain of 3',5'-cyclic-AMP phosphodiesterase 4B (Homo sapiens) (Q07343 whole entry, looked up): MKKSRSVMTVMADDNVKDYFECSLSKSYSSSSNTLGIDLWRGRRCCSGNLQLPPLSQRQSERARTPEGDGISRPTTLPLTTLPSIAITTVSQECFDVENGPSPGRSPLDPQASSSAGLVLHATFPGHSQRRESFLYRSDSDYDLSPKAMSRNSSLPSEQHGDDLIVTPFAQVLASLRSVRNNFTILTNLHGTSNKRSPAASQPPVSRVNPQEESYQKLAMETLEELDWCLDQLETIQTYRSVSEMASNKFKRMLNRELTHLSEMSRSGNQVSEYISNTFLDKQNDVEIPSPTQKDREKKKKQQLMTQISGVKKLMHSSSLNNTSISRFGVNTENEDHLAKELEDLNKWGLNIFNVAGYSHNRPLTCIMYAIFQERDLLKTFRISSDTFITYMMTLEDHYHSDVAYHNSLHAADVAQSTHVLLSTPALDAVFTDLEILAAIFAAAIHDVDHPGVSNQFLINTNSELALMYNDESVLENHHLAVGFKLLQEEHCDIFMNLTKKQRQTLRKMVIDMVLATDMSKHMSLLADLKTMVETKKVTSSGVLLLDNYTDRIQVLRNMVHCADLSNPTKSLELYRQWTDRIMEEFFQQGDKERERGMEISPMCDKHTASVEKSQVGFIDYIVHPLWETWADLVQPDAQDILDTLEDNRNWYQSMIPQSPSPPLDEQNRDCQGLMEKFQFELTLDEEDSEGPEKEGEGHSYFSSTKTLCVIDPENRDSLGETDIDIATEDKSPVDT
Method in brief: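 ACTOne HEK293 cells carry a modified cAMP-gated CNG channel and express endogenous PDE4; plated 1000 cells/well, compounds up to 22.9 uM final. Membrane-potential dye fluorescence (ex 535/em 590) was read; parental cells received 10 uM forskolin + 100 uM RO 20-1724.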

[9] = target: Dual specificity protein kinase CLK4 (Homo sapiens) (UniProt Q9HAZ1); assay: qHTS Assay for Inhibitors of CDC-like Kinase 4 (Kinase-Glo Assay) (AID 1770); settings: recombinant Clk4, Kinase-Glo ATP depletion luminescence; series mostly up to 66.7 µM; note: nearly all actives have a fitted effect of over 65% in size; note: potency is the fitted concentration of half-maximal effect
Chain of Dual specificity protein kinase CLK4 (Homo sapiens) (Q9HAZ1 whole entry, looked up): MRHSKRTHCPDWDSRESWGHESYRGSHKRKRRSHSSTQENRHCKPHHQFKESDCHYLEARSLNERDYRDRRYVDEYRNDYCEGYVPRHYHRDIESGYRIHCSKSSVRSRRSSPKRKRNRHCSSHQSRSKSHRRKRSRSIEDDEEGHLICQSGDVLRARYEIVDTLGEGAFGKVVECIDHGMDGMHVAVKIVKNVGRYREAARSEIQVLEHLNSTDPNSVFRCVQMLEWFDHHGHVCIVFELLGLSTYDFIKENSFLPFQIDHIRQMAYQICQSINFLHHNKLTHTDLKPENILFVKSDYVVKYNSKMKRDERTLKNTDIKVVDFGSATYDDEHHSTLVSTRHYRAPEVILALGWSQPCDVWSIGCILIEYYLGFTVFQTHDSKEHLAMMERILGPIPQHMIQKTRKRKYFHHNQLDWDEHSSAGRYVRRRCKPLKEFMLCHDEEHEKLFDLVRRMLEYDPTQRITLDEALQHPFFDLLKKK
Method in brief: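 Recombinant human Clk4 (25 nM) phosphorylated RS repeat peptide (100 uM) with 1 uM ATP in Tris pH 7.5/MgCl2/EGTA/DTT/Triton buffer for 4.5 h at room temperature. Residual ATP was quantified by Kinase-Glo luciferase luminescence.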

[10] = target: Dual specificity protein kinase CLK4 (Homo sapiens) (UniProt Q9HAZ1); assay: qHTS Assay for Inhibitors of CDC-like Kinase 4 (ADP-Glo Assay) (AID 1771); settings: recombinant CLK4, ADP-Glo luminescence; series mostly up to 80 µM; note: nearly all actives have a fitted effect of over 70% in size; note: potency is the fitted concentration of half-maximal effect
Method in brief: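 Clk4 (25 nM) was incubated 1 hr at room temperature with 100 uM RS repeat peptide and 1 uM ATP in buffer with 2 mM MgCl2, 0.5 mM EGTA, 2.5 mM DTT. ADP formed was quantified by ADP-Glo luminescence.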

[11] = target: Dual specificity protein kinase CLK4 (Homo sapiens) (UniProt Q9HAZ1); assay: qHTS Assay for Inhibitors of CDC-like Kinase 4 (ADP-FP Assay) (AID 1795); settings: Transcreener ADP fluorescence polarization; series mostly up to 50 µM; note: nearly all actives have a fitted effect of over 60% in size; note: potency is the fitted concentration of half-maximal effect
Method in brief: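 Recombinant human Clk4 (6.25 nM) phosphorylated RS repeat peptide (100 uM) with 1 uM ATP in Tris pH 7.5/MgCl2/EGTA/DTT/Triton buffer for one hour. ADP was quantified by Transcreener competitive fluorescence polarization against an ADP calibration curve.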

[12] = target: Ubiquitin carboxyl-terminal hydrolase 1 (Homo sapiens) (UniProt O94782); assay: Inhibitors of USP1/UAF1: Pilot qHTS (AID 504865); settings: purified USP1/UAF1, Ub-rhodamine cleavage fluorescence; series mostly up to 54.9 µM;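 note: rhodamine fluorescence freed from ubiquitin-rhodamine substrate followed over time; top concentration of the series differs between compounds; % is set by controls: 0 for no effect and ±100 for the full control effect; nearly all actives have a fitted effect of over 35% in size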
Chain of Ubiquitin carboxyl-terminal hydrolase 1 (Homo sapiens) (O94782 whole entry, looked up): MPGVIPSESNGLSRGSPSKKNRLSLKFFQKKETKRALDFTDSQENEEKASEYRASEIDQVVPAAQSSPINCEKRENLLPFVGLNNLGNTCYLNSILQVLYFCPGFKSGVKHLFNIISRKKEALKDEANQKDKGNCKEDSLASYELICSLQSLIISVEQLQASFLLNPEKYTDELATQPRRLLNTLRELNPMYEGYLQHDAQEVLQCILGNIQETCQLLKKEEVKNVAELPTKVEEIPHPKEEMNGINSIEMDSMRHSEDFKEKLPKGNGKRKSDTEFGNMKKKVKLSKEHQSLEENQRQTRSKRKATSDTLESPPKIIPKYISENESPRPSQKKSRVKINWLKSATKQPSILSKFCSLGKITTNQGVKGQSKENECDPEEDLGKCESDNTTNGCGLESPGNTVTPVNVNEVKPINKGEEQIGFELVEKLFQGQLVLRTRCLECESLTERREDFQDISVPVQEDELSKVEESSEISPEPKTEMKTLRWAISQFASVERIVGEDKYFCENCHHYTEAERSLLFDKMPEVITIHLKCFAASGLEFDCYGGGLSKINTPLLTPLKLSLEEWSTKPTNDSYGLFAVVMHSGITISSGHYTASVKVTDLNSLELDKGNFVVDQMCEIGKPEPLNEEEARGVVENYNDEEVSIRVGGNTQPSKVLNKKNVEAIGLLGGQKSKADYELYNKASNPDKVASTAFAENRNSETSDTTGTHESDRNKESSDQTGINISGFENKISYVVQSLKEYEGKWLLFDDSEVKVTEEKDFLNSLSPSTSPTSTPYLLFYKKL
Method in brief: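 USP1/UAF1 complex (1nM) preincubated with compound 15 min at room temperature, then Ub-Rho substrate (150nM final) added. Fluorescence read kinetically at 480/540 nm, 6 reads every 60 seconds. Buffer: 50mM HEPES pH 7.8, 0.5mM EDTA, 0.1 mg/ml BSA, 1mM TCEP, 0.01% Tween-20.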

[13] = Primary qHTS for small molecule stabilizers of the endoplasmic reticulum resident proteome: Secreted ER Calcium Modulated Protein (SERCaMP) assay (AID 1508630); settings: SH-SY5Y GLuc-SERCaMP (Gaussia luciferase released on ER calcium loss) secretion, thapsigargin, luminescence; series mostly up to 38.4 µM; note: % is set by controls: 0 for no effect and ±100 for the full control effect
Method in brief: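 GLuc-SERCaMP-expressing SH-SY5Y cells, pretreated 16 h with compound, are challenged with thapsigargin to empty ER calcium stores; after 4 h, coelenterazine is added directly to the medium and luminescence is imaged.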

[14] = target: Cytochrome P450 1A2 (Homo sapiens) (UniProt P05177); assay: p450-cyp1a2 (AID 410; calls by dose curve; note: potency is the fitted concentration of half-maximal effect); settings: recombinant CYP1A2, luciferin-ME demethylation, luminescence; series mostly up to 57 µM
Chain of Cytochrome P450 1A2 (Homo sapiens) (P05177 whole entry, looked up): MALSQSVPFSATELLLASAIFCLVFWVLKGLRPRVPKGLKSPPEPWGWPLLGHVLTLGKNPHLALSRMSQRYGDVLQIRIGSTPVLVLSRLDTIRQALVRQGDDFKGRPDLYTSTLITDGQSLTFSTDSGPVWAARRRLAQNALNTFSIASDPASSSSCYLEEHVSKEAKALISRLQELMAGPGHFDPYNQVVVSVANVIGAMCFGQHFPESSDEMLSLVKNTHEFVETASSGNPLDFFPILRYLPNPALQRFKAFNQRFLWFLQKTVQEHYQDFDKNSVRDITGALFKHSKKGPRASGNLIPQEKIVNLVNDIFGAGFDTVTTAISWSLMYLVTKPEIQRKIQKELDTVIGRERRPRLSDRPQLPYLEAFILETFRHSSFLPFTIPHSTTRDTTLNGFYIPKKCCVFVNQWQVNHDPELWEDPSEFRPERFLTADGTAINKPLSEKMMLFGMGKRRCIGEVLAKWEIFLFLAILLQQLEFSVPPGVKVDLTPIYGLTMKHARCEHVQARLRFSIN
Method in brief: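 Human CYP1A2 (20nM) demethylated Luciferin-ME at its Km (100uM) in 100mM KPO4. After 10 min compound preincubation, NADPH regeneration ran the reaction 60 min at room temperature. Luciferin was read by luminescence, normalized to 57 uM furafylline.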

[15] = target: Cytochrome P450 3A4 (Homo sapiens) (UniProt P08684); assay: qHTS Assay for Activators of Cytochrome P450 3A4 (AID 885); settings: recombinant CYP3A4, Luciferin-PPXE luminescence, 60 min; series mostly up to 57.1 µM; note: nearly all actives have a fitted effect of over 65% in size
Chain of Cytochrome P450 3A4 (Homo sapiens) (P08684 whole entry, looked up): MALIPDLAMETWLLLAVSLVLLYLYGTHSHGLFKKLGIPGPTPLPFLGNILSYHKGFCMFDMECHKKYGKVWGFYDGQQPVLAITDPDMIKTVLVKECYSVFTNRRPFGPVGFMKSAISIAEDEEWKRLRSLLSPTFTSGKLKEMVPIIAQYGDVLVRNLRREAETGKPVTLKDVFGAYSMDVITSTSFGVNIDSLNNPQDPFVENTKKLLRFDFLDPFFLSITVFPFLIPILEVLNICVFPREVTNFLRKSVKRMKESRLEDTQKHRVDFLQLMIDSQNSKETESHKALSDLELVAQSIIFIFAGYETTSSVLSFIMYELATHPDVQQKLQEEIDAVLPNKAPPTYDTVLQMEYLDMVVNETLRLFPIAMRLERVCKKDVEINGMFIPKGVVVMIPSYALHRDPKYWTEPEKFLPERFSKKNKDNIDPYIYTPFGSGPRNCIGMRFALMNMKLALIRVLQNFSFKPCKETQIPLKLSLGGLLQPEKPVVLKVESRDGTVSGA
Method in brief: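 20nM CYP3A4 + 25uM Luciferin-PPXE (=KM), 200mM KPO4; cpd 10 min RT; NADPH regen, 60 min RT; stop w/ detection buffer, 20 min; luminescence. Normalized to 57 uM ketoconazole.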

[16] = target: Cytochrome P450 2C19 (Homo sapiens) (UniProt P33261); assay: qHTS Assay for Inhibitors and Substrates of Cytochrome P450 2C19 (AID 899); settings: recombinant CYP2C19, luciferin-H EGE luminescence; series mostly up to 57.1 µM; note: potency is the fitted concentration of half-maximal effect; nearly all actives have a fitted effect of over 60% in size
Chain of Cytochrome P450 2C19 (Homo sapiens) (P33261 whole entry, looked up): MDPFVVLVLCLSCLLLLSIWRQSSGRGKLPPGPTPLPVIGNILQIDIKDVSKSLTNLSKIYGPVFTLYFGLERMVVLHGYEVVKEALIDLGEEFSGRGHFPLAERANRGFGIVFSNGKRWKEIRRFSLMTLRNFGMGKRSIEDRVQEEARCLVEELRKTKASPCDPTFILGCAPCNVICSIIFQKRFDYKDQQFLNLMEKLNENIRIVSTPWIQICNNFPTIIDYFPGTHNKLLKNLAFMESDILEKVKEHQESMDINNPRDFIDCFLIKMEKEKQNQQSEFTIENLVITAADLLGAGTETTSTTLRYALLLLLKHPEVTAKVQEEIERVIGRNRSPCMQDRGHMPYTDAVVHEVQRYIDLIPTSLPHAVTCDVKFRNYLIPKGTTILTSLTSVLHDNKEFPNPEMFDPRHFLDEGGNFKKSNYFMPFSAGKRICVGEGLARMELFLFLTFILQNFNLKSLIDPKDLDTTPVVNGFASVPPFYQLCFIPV
Method in brief: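 5nM enzyme + 10uM Luciferin-H EGE (=KM), 50mM KPO4; cpd pin-transferred, 10 min 37C; NADPH regen, 60 min 37C; stopped w/ luciferin detection reagent, 20 min; luminescence. Normalized to 57uM ketoconazole (AC100).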

[17] = target: Cytochrome P450 3A4 (Homo sapiens) (UniProt P08684); assay: qHTS Assay for Inhibitors and Substrates of Cytochrome P450 3A4 (AID 884); settings: recombinant CYP3A4, Luciferin-PPXE luminescence; series mostly up to 57.1 µM; note: potency is the fitted concentration of half-maximal effect; nearly all actives have a fitted effect of over 50% in size
Method in brief: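 20 nM human CYP3A4 with 25 uM Luciferin-PPXE (at KM) in 200 mM KPO4, preincubated 10 min with compound; NADPH regeneration started a 60 min RT reaction. Luciferin detected by luminescence, normalized to 57 uM ketoconazole as full inhibition.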

SMILES | Potency [1] [µM] | activity change, negative = inhibition [2] [%] | activity change, negative = inhibition [3] [%] | activity, negative = inhibition [4] [%] | Potency [5] [µM] | Potency [6] [µM] | Potency [7] | Potency [8] | Potency [9] | Potency [10] | Potency [11] | Potency [12] | outcome [13] | Potency [14] | Potency [15] | Potency [16] | Potency [17]
COCCn1c(=O)c(-c2ccc(OC)cc2)nc2cnc(N3CCOCC3)nc21 | > 11.4 | -13.6 | 8.4 | 25.9 | > 9.22 | > 46 | inactive | inactive | inactive | inactive | inactive | inactive | inactive |  |  |  | 
O=c1c(-c2cc(F)cc(F)c2)nc2cnc(N3CCOCC3)nc2n1CCc1ccccc1 | > 11.4 | 29.6 |  |  | > 9.22 | > 46 | inactive | inactive | inactive | inactive | inactive | inactive | inactive | 2.51 µM (active) |  |  | 
COc1ccc(-c2nc3cnc(N(C)C)nc3n(Cc3cccs3)c2=O)cc1 | > 11.4 | 17.1 |  |  | > 9.22 | > 46 |  |  | inactive | inactive | inactive | inactive | inactive | 1.58 µM (active) | inactive |  | 
Cc1noc(C)c1-c1ccc2ncnc(NCc3cccs3)c2c1 | > 11.4 | 20.1 |  |  | > 46 | > 46 | inactive |  | 0.501 µM (active) | 0.447 µM (active) | 0.158 µM (active) |  | inactive | 0.398 µM (active) | inactive | 1.26 µM (active) | 
CN(C)c1ncc2nc(-c3ccccc3)c(=O)n(CCC#N)c2n1 | > 11.4 | -4.57 |  |  | > 9.22 | > 46 | inactive |  | inactive | inactive | inactive | inactive | inactive | 1.58 µM (active) |  |  | 
CCNc1ncc2nc(-c3ccc(F)cc3)c(=O)n(-c3ccc(OC)cc3)c2n1 | > 11.4 | -1.24 |  | 20.4 | > 9.22 | > 46 | inactive |  | inactive | inactive | inactive | inactive | inactive | 6.31 µM (active) | inactive |  | 
O=c1c(-c2ccc(F)cc2)nc2cncnc2n1Cc1ccccc1 | > 11.4 | -5.88 | -16.1 | 9.13 | > 9.22 | > 46 | inactive |  | inactive | inactive | inactive | inactive | inactive |  |  |  | 
CC(=O)NCCNc1ncncc1-c1ccccc1CN(C)C | > 11.4 | 1.84 |  | 0.764 | > 46 | > 46 | inactive | inactive | inactive | inactive | inactive | inactive | inactive | 25.1 µM (active) | inactive |  | 
CC(=O)NCCNc1ncnc2ccc(-c3ccc4c(c3)OCO4)cc12 | > 11.4 | -23.9 |  | -10.3 | > 46 | > 46 | inactive |  | 0.141 µM (active) | 0.0891 µM (active) | 0.126 µM (active) | inactive | inactive | 0.501 µM (active) | inactive | 6.31 µM (active) | 5.01 µM (active)
O=c1c(-c2ccc(F)cc2)nc2cncnc2n1Cc1ccc(F)cc1 | > 11.4 | -9.76 | -10 | -2.38 | > 9.22 | > 46 | inactive |  | inactive | inactive | inactive | inactive | inactive |  |  |  | 
CN(C)c1ncc2nc(CCc3ccccc3)c(=O)n(C3CC3)c2n1 | > 11.4 | 1.45 |  | -4.87 | > 9.22 | > 46 | inactive |  | inactive | inactive | inactive | inactive | inactive | 3.16 µM (active) | inactive |  | 
O=c1c(-c2ccccc2)nc2cnc(N3CCOCC3)nc2n1C[C@H]1CCCO1 | > 11.4 | 17 |  | 20.8 |  | > 46 | inactive | inactive | inactive | inactive | inactive | inactive | inactive | 3.16 µM (active) | inactive |  | 
COc1cccc(-c2cncnc2Nc2ccccc2)c1 | > 11.4 | -6.33 | 0.84 | -2.57 | > 46 | > 46 | inactive |  | inactive | inactive | inactive | inactive | inactive |  |  |  | 

From PubChem BioAssay (NCATS)
